From PubChem BioAssay (Tox21)
Records with an inconclusive call do not appear. Where a call stands in place of a potency, no number is given. The source holds several records for some structures; these can differ, active in one and inactive in another. Active and inactive are the calls of the source. Unless noted, the call rests on the fitted dose curve; in most records, active means well fitted curve in the direction sought with a large enough effect in the repeat runs; inconclusive means weak or mixed curves; inactive means no such curve, though single readings can be large; an effect the other way counts as inactive or inconclusive.

target: Retinoic acid receptor RXR-alpha (Homo sapiens) (UniProt P19793); assay: qHTS assay to identify small molecule agonists of the RXR signaling pathway (AID 1159527; calls by dose curve; further: nearly all actives have a fitted effect of over 35% in size; further: potency means the concentration at half of the fitted maximal effect); settings: HEK293T RXRa-UAS-bla, beta-lactamase ratio, 16 h; series mostly up to 76.8 µM; activation: at the top concentration
Sequence (P19793 whole entry, looked up): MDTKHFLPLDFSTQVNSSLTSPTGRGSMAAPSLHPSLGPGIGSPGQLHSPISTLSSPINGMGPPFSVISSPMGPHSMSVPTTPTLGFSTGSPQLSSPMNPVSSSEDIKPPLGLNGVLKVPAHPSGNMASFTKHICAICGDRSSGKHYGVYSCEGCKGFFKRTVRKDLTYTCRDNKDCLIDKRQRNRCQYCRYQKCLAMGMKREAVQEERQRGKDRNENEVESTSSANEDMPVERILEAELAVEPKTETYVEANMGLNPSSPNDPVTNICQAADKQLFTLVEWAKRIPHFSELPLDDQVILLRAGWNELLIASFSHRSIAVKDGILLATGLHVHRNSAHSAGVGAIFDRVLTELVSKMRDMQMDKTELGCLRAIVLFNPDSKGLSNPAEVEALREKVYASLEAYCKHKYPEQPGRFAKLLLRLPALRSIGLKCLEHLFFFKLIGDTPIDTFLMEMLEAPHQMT
Summary of the method: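 Beta-lactamase reporter assay, agonist format. Engineered HEK 293T line, charcoal-stripped FBS at 2%, overnight (16 hr) exposure, fluorescence at 460 and 530 nm after 405 nm excitation.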

SMILES | Potency | activation
NCCNc1cccc2ccccc12 | inactive | –
CC(C)CC(C)CC(O)CC(C)C (stereo not drawn) | inactive | –
NC(N)=NC(N)=NCCc1ccccc1 | inactive | –
CCOC(=O)C(C)(C)Oc1ccc(Cl)cc1 | inactive | –
Cc1cccc(C)c1O | inactive | –
NC(=O)N1c2ccccc2C=Cc2ccccc21 | inactive | –
C=CCOC(=O)CC(C)C | inactive | –
CCN(CC)CCOC(=O)c1ccc(N)cc1 | inactive | –
CC(=O)/C=C/C1=C(C)CCCC1(C)C | inactive | –
CC(=O)Oc1ccccc1C(=O)O | inactive | –
Nc1ccc(N=Nc2ccccc2)c(N)n1 | – | -10.2% [at 35.3 µM] (inactive)
O=C1CCCCCN1 | inactive | –
CN(C)Cc1cc(CN(C)C)c(O)c(CN(C)C)c1 | inactive | –
C/C=C/c1ccc(O)c(OC)c1 | inactive | –
N[C@@H](Cc1c[nH]c2ccc(O)cc12)C(=O)O | inactive | –
C1CNCCN1 | 11.3 µM (active) and inactive | –
CC(C)=CCC/C(C)=C/CO | inactive | –
COc1ccccc1O | inactive | –
OC[C@@H](O)[C@@H](O)[C@H](O)[C@H](O)CO | inactive | –
C#C[C@]1(O)CC[C@H]2[C@@H]3CCc4cc(O)ccc4[C@H]3CC[C@@]21C | – | -15% [at 35.3 µM] (inactive)
NC(=O)c1ccc([N+](=O)[O-])cc1Cl | inactive | –
C[C@]12CC[C@@H]3c4ccc(O)cc4CC[C@H]3[C@@H]1CCC2=O | – | 0.414% [at 35.3 µM] (inactive)
COc1ccccc1NC(=O)CC(C)=O | inactive | –
C#C[C@]1(O)CC[C@H]2[C@@H]3CCC4=CC(=O)CC[C@@H]4[C@H]3CC[C@@]21CC | inactive | –
C[C@]12CC[C@@H]3c4ccc(O)cc4C[C@@H](CCCCCCCCCS(=O)CCCC(F)(F)C(F)(F)F)[C@H]3[C@@H]1CC[C@@H]2O (stereo partly drawn) | inactive | –

test system: not listed separately; assay: qHTS assay to identify small molecule agonists of the RXR signaling pathway - cell viability counter screen (AID 1159529); settings: RXR-alpha-bla HEK293T viability, CellTiter-Glo, 16 h; series mostly up to 76.8 µM; activity change, negative = cytotoxicity: at the top concentration; further: nearly all actives have a fitted effect of over 50% in size; further: potency means the concentration at half of the fitted maximal effect;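 on activity change, negative = cytotoxicity: HEK 293T cells carrying an RXR-alpha UAS beta-lactamase reporter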
Summary of the method: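 Same-well viability check after the LiveBLAzer FRET read: CellTiter-Glo added, luminescence measured after 30 min at room temperature. Reporter HEK 293T cells had been treated with compounds for 16 hr following a 5 hr preincubation.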

SMILES | Potency | activity change, negative = cytotoxicity
NCCNc1cccc2ccccc12 | inactive | –
CC(C)CC(C)CC(O)CC(C)C (stereo not drawn) | inactive | –
CC1=C(/C=C/C(C)=C/C=C/C(C)=C/C(=O)O)C(C)(C)CCC1 | inactive | –
NC(N)=NC(N)=NCCc1ccccc1 | inactive | –
CCOC(=O)C(C)(C)Oc1ccc(Cl)cc1 | inactive | –
Cc1cccc(C)c1O | inactive | –
NC(=O)N1c2ccccc2C=Cc2ccccc21 | inactive | –
C=CCOC(=O)CC(C)C | inactive | –
CCN(CC)CCOC(=O)c1ccc(N)cc1 | inactive | –
CC(=O)/C=C/C1=C(C)CCCC1(C)C | inactive | –
CC(=O)Oc1ccccc1C(=O)O | inactive | –
CC(=O)OC/C=C(C)/C=C/C=C(C)/C=C/C1=C(C)CCCC1(C)C | inactive | –
Nc1ccc(N=Nc2ccccc2)c(N)n1 | inactive | –
O=C1CCCCCN1 | inactive | –
CN(C)Cc1cc(CN(C)C)c(O)c(CN(C)C)c1 | inactive | –
C/C=C/c1ccc(O)c(OC)c1 | inactive | –
N[C@@H](Cc1c[nH]c2ccc(O)cc12)C(=O)O | inactive | –
C1CNCCN1 | inactive | –
CC(C)=CCC/C(C)=C/CO | inactive | –
COc1ccccc1O | inactive | –
OC[C@@H](O)[C@@H](O)[C@H](O)[C@H](O)CO | inactive | –
C#C[C@]1(O)CC[C@H]2[C@@H]3CCc4cc(O)ccc4[C@H]3CC[C@@]21C | inactive | –
NC(=O)c1ccc([N+](=O)[O-])cc1Cl | inactive | –
C[C@]12CC[C@@H]3c4ccc(O)cc4CC[C@H]3[C@@H]1CCC2=O | – | -18.3% [at 35.3 µM] (inactive)
COc1ccccc1NC(=O)CC(C)=O | inactive | –
O=C1OC(c2ccc(O)cc2)(c2ccc(O)cc2)c2ccccc21 | 19.4 µM (active) and inactive | –
C#C[C@]1(O)CC[C@H]2[C@@H]3CCC4=CC(=O)CC[C@@H]4[C@H]3CC[C@@]21CC | inactive | –
C[C@]12CC[C@@H]3c4ccc(O)cc4C[C@@H](CCCCCCCCCS(=O)CCCC(F)(F)C(F)(F)F)[C@H]3[C@@H]1CC[C@@H]2O (stereo partly drawn) | inactive | –

test system: not listed separately; assay: qHTS assay to identify small molecule antagonists of the retinoid acid receptor (RAR) signaling pathway - cell viability counter screen (AID 1159551); settings: C3RL4 cells viability, ATP luminescence (CellTiter-Glo), 6 h; series mostly up to 92.4 µM; activity change, negative = cytotoxicity: at the top concentration; further: nearly all actives have a fitted effect of over 35% in size
Summary of the method: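 Following overnight attachment, C3RL4 reporter cells received DMSO-dissolved compounds and then retinol (1 uM final). Six hours later at 37 C, ATP content was measured by CellTiter-Glo luminescence.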

SMILES | outcome
NCCNc1cccc2ccccc12 | inactive
CC(C)CC(C)CC(O)CC(C)C (stereo not drawn) | inactive
CC1=C(/C=C/C(C)=C/C=C/C(C)=C/C(=O)O)C(C)(C)CCC1 | inactive
NC(N)=NC(N)=NCCc1ccccc1 | inactive
COc1cc2c(c(OC)c1OC)-c1ccc(OC)c(=O)cc1[C@@H](NC(C)=O)CC2 | inactive
CCOC(=O)C(C)(C)Oc1ccc(Cl)cc1 | inactive
Cc1cccc(C)c1O | inactive
NC(=O)N1c2ccccc2C=Cc2ccccc21 | inactive
C=CCOC(=O)CC(C)C | inactive
CCN(CC)CCOC(=O)c1ccc(N)cc1 | inactive
CC(=O)/C=C/C1=C(C)CCCC1(C)C | inactive
CC(=O)Oc1ccccc1C(=O)O | inactive
CC(=O)OC/C=C(C)/C=C/C=C(C)/C=C/C1=C(C)CCCC1(C)C | inactive
Nc1ccc(N=Nc2ccccc2)c(N)n1 | inactive
O=C1CCCCCN1 | inactive
CN(C)Cc1cc(CN(C)C)c(O)c(CN(C)C)c1 | inactive
C/C=C/c1ccc(O)c(OC)c1 | inactive
CC(C)(C)CC(C)(C)c1ccc(O)c(-n2nc3ccccc3n2)c1 | inactive
N[C@@H](Cc1c[nH]c2ccc(O)cc12)C(=O)O | inactive
C1CNCCN1 | inactive
CC(C)=CCC/C(C)=C/CO | inactive
COc1ccccc1O | inactive
OC[C@@H](O)[C@@H](O)[C@H](O)[C@H](O)CO | inactive
C#C[C@]1(O)CC[C@H]2[C@@H]3CCc4cc(O)ccc4[C@H]3CC[C@@]21C | inactive
NC(=O)c1ccc([N+](=O)[O-])cc1Cl | inactive
C[C@]12CC[C@@H]3c4ccc(O)cc4CC[C@H]3[C@@H]1CCC2=O | inactive
COc1ccccc1NC(=O)CC(C)=O | inactive
O=C1OC(c2ccc(O)cc2)(c2ccc(O)cc2)c2ccccc21 | inactive
C#C[C@]1(O)CC[C@H]2[C@@H]3CCC4=CC(=O)CC[C@@H]4[C@H]3CC[C@@]21CC | inactive
C[C@]12CC[C@@H]3c4ccc(O)cc4C[C@@H](CCCCCCCCCS(=O)CCCC(F)(F)C(F)(F)F)[C@H]3[C@@H]1CC[C@@H]2O (stereo partly drawn) | inactive
